Our source for the outcome and AC50 values is PubChem BioAssay (EPA / NIEHS).

Calls of active or inactive are those of the source. The calls were made as follows: active = hit-call score of the fitted dose curve at least 0.9, where 1 is the maximum; inactive = score below 0.9.

This test is described as follows: CCTE_Shafer_MEA_acute_synchrony_index: CCTE's Neural Acute Assay for Synchrony, Shafer Lab (AID 2284027).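 Also: fitted for loss of signal so actives lower synchrony relative to DMSO.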 How it is done: CCTE_Shafer_MEA_acute assay is conducted using Axion Biosystems 48 well microelectrode array (MEA) plates and Maestro recording system. Each well of the MEA plate contains a grid of 16 microelectrodes embedded in the culture surface. Electrically active cells, such as neurons, can be cultured over the electrodes, and electrical activity in these cells can be recorded extracellularly. The spontaneous firing of neurons is captured from each electrode on a microsecond timescale providing both temporally and spatially precise data. […] The CCTE_Shafer_MEA_acute assay uses primary cultures of rat cortical neurons. As these cultures mature over time, neural networks develop functional activity and form cohesive networks in which electrical activity can be highly coordinated. Baseline 40-minute recordings are made on days post-plating 13 or 15, followed by a secondary 40-minute recording after chemical exposure.CCTE_Shafer_MEA_acute_synchrony_index is a component of the CCTE_Shafer_MEA_acute assay. It measures the synchrony of the neural network as a unitless measure between 0 (low synchrony) to 1 (high synchrony) during a recording in a microelectrode array (MEA) using Axion Biosystems Maestro 768 channel amplifier with the AxIS adaptive spike detector. The recordings before and after chemical treatment are used to calculate a percent change in the synchrony index in each well.Data from the assay component CCTE_Shafer_MEA_acute_synchrony_index was analyzed into 1 assay endpoint. This assay endpoint, CCTE_Shafer_MEA_acute_synchrony_index, was analyzed in the negative analysis fitting direction relative to DMSO as the negative control and baseline of activity. Using a type of functional reporter, gain or loss-of-signal activity can be used to understand electrical activity.
Spontaneous activity in the cortical cultures was recorded using an Axion Biosystems Maestro 768 channel amplifier and Axion Integrated Studios (AxIS) v1.8 (or later) software. The amplifier recorded from all channels simultaneously (gain = 1200 x; sampling rate = 12.5 kHz/channel): raw signals were filtered with a Butterworth band-pass filter (300-5000 Hz), which filters out slower local field potentials leaving only fast potentials, i.e., "spikes", arising from extracellular currents associated with action potentials (Pine 2006; Wheeler and Nam 2011). On-line spike detection of filtered signals was conducted with the AxIS adaptive spike detector, using a threshold of 8x the root mean squared (rms) noise on each channel. Any electrodes with rms noise levels greater than 5 uV were grounded (e.g., no data were recorded). Once grounded, an electrode was grounded for the duration of the experiment. All recordings were conducted at 37 C. Wells were deemed usable if on the day of the exposure >/= 10 electrodes were active (defined as >/= 5 spikes/min). On DIV 13 or 15, a minimum of three wells from one cortical culture preparation were treated with each compound (0.03-40 uM). Prior to recording baseline activity, each mwMEA plate was placed in the Maestro at 37 C and allowed to sit for 20 min while firing rates stabilized. Baseline activity (40 min) was recorded before the addition of each compound. An additional 40 min of spontaneous activity was recorded in the presence of each compound. Changes in network parameters relative to baseline were assessed following compound treatment.
Regarding `CCCCC=O`, the compound was classed as inactive. The same measure, in the same setting: as for `O=C(CCCN1CCC(O)(c2ccc(Cl)cc2)CC1)c1ccc(F)cc1`, the entry is “inactive”; as for `OCC(CO)(CBr)CBr`, “inactive”. Same read-out and setting: as for `CN(C)CCOC(c1ccccc1)c1ccccc1`, the entry is “inactive”; as for `O=C1NS(=O)(=O)c2ccccc21`, “inactive”; as for `CCCCCCCCCCCC`, “inactive”. One may read the AC50 as the concentration at which the activity in the assay is half-maximal. As for `CCC(C)c1ccccc1O` (configuration not stated), the AC50 was 7.45 µM (active). On the same count and under the same terms, as for `N=C(N)c1ccc(OCCCCCOc2ccc(C(=N)N)cc2)cc1`, the figure is 26.3 µM (active).

Take `CCCCc1oc2ccccc2c1C(=O)c1cc(I)c(OCCN(CC)CC)c(I)c1`: the result was inactive.

Regarding `CC(=O)Nc1ccc(O)cc1`, the compound was called inactive. As for `Oc1c(Cl)cc(Cl)cc1Sc1cc(Cl)cc(Cl)c1O`, the AC50 was 8.67 µM (active). In the case of `Oc1ccc(Cc2ccccc2O)cc1`, the outcome was inactive.
